# Measured values reported in the supplement of paper PMC8728848.
# Shown is part of a subset that was picked to be rich in the strongest signals.
# Assays:
# Assay in all cases: glycan array binding signal (z-score within array); higher = stronger binding
# Settings in all cases: glycan notation: IUPAC condensed, linker removed
# [1] = target: GalNAc(b1-3)Gal
# Procedure, shortened: (§1)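 Glycan array binding is given as a within-array Z-score, which can be read as non-binding when negative. The arrays, 3228 of them, came from the Consortium for Functional Glycomics database and were retained only where the protein sequence was available. Z-scores were averaged across arrays of the same protein sequence at different concentrations or buffers and across linkers.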
# [2] = target: GalNAc6S(b1-4)GlcNAc
# Procedure, shortened: as §1
# [3] = target: Glc(b1-6)Glc
# Procedure, shortened: as §1
# [4] = target: GlcNAc(a1-4)Gal(b1-3)GlcNAc
# Procedure, shortened: as §1
# [5] = target: GlcNAc(b1-2)Man(a1-3)[GlcNAc(b1-2)Man(a1-6)]Man(b1-4)GlcNAc(b1-4)[Fuc(a1-6)]GlcNAc
# Procedure, shortened: as §1
# [6] = target: GlcNAc(b1-3)Gal(b1-4)GlcNAc(b1-2)[GlcNAc(b1-3)Gal(b1-4)GlcNAc(b1-6)]Man(a1-6)[GlcNAc(b1-3)Gal(b1-4)GlcNAc(b1-2)Man(a1-3)]Man(b1-4)GlcNAc(b1-4)GlcNAc
# Procedure, shortened: as §1
# [7] = target: GlcNAc(b1-3)Gal(b1-4)GlcNAc(b1-3)Gal(b1-4)GlcNAc(b1-2)Man(a1-3)[GlcNAc(b1-3)Gal(b1-4)GlcNAc(b1-3)Gal(b1-4)GlcNAc(b1-2)Man(a1-6)]Man(b1-4)GlcNAc(b1-4)GlcNAc
# Procedure, shortened: as §1
# [8] = target: GlcNAc(b1-3)Gal(b1-4)GlcNAc(b1-3)Gal(b1-4)GlcNAc(b1-3)Gal(b1-4)GlcNAc(b1-2)Man(a1-3)[GlcNAc(b1-3)Gal(b1-4)GlcNAc(b1-3)Gal(b1-4)GlcNAc(b1-3)Gal(b1-4)GlcNAc(b1-2)Man(a1-6)]Man(b1-4)GlcNAc(b1-4)[Fuc(a1-6)]GlcNAc
# Procedure, shortened: as §1
# [9] = target: GlcNAc(b1-3)Gal(b1-4)GlcNAc(b1-3)Gal(b1-4)GlcNAc(b1-3)Gal(b1-4)GlcNAc(b1-3)Gal(b1-4)GlcNAc(b1-2)Man(a1-3)[GlcNAc(b1-3)Gal(b1-4)GlcNAc(b1-3)Gal(b1-4)GlcNAc(b1-3)Gal(b1-4)GlcNAc(b1-3)Gal(b1-4)GlcNAc(b1-2)Man(a1-6)]Man(b1-4)GlcNAc(b1-4)[Fuc(a1-6)]GlcNAc
# Procedure, shortened: as §1
# [10] = target: GlcNAc(b1-3)[GlcNAc(b1-6)]Gal(b1-4)GlcNAc
# Procedure, shortened: as §1
# [11] = target: GlcNAc(b1-6)GalNAc
# Procedure, shortened: as §1
# [12] = target: GlcNAc6S(b1-3)Gal(b1-4)GlcNAc
# Procedure, shortened: as §1
# [13] = target: Man(a1-2)Man(a1-6)[Man(a1-3)]Man(a1-6)[Man(a1-2)Man(a1-2)Man(a1-3)]Man
# Procedure, shortened: as §1
# [14] = target: Man(a1-3)[Man(a1-6)]Man
# Procedure, shortened: as §1
# [15] = target: Man(a1-3)[Man(a1-6)]Man(a1-6)[Man(a1-2)Man(a1-3)]Man(b1-4)GlcNAc(b1-4)GlcNAc
# Procedure, shortened: as §1
# [16] = target: Neu5Ac(a2-3)Gal(b1-3)GlcNAc(b1-2)Man(a1-3)[GlcNAc(b1-4)][Neu5Ac(a2-3)Gal(b1-3)GlcNAc(b1-2)Man(a1-6)]Man(b1-4)GlcNAc(b1-4)GlcNAc
# Procedure, shortened: as §1
# [17] = target: Neu5Ac(a2-3)Gal(b1-3)GlcNAc(b1-4)Gal(b1-4)Glc
# Procedure, shortened: as §1
# [18] = target: Neu5Ac(a2-3)Gal(b1-3)[Neu5Ac(a2-6)]GlcNAc(b1-3)[Fuc(a1-3)[Gal(b1-4)]GlcNAc(b1-6)]Gal(b1-4)Glc
# Procedure, shortened: as §1
# [19] = target: Neu5Ac(a2-3)Gal(b1-4)GlcNAc(b1-2)[Neu5Ac(a2-3)Gal(b1-4)GlcNAc(b1-6)]Man(a1-6)[Neu5Ac(a2-3)Gal(b1-4)GlcNAc(b1-2)Man(a1-3)]Man(b1-4)GlcNAc(b1-4)GlcNAc
# Procedure, shortened: as §1
# [20] = target: Neu5Ac(a2-3)Gal(b1-4)GlcNAc(b1-3)Gal(b1-4)GlcNAc(b1-2)Man(a1-3)[Neu5Ac(a2-3)Gal(b1-4)GlcNAc(b1-3)Gal(b1-4)GlcNAc(b1-2)Man(a1-6)]Man(b1-4)GlcNAc(b1-4)GlcNAc
# Procedure, shortened: as §1
# [21] = target: Neu5Ac(a2-3)Gal(b1-4)GlcNAc(b1-3)Gal(b1-4)GlcNAc(b1-3)Gal(b1-4)GlcNAc(b1-2)Man(a1-3)[Neu5Ac(a2-3)Gal(b1-4)GlcNAc(b1-3)Gal(b1-4)GlcNAc(b1-3)Gal(b1-4)GlcNAc(b1-2)Man(a1-6)]GalNAc
# Procedure, shortened: as §1
# [22] = target: Neu5Ac(a2-3)Gal(b1-4)GlcNAc(b1-3)Gal(b1-4)GlcNAc(b1-3)GalNAc
# Procedure, shortened: as §1
# [23] = target: Neu5Ac(a2-3)Gal6S(b1-4)[Fuc(a1-3)]GlcNAc
# Procedure, shortened: as §1
# [24] = target: Neu5Ac(a2-6)Gal(b1-4)GlcNAc(b1-2)Man(a1-3)[Gal(b1-4)GlcNAc(b1-2)Man(a1-6)]Man(b1-4)GlcNAc(b1-4)GlcNAc
# Procedure, shortened: as §1
# [25] = target: Neu5Ac(a2-6)Gal(b1-4)GlcNAc(b1-2)Man(a1-3)[GlcNAc(b1-2)Man(a1-6)]Man(b1-4)GlcNAc(b1-4)GlcNAc
# Procedure, shortened: as §1
# [26] = target: Neu5Ac(a2-6)Gal(b1-4)GlcNAc(b1-3)Gal(b1-4)GlcNAc(b1-3)Gal(b1-4)GlcNAc(b1-2)Man(a1-3)[Neu5Ac(a2-6)Gal(b1-4)GlcNAc(b1-3)Gal(b1-4)GlcNAc(b1-3)Gal(b1-4)GlcNAc(b1-2)Man(a1-6)]GalNAc
# Procedure, shortened: as §1
# [27] = target: Neu5Ac(a2-6)Gal(b1-4)GlcNAc(b1-6)[Gal(b1-3)GlcNAc(b1-3)]Gal(b1-4)Glc
# Procedure, shortened: as §1
# [28] = target: Neu5Ac(a2-8)Neu5Ac
# Procedure, shortened: as §1
# [29] = target: Neu5Ac(a2-8)Neu5Ac(a2-3)[GalNAc(b1-4)]Gal(b1-4)Glc
# Procedure, shortened: as §1
binder,measurement,setting,value
FliC (Clostridium difficile) (protein) MRVNTNVSALIANNQMGRNVNGQSKSMEKLSSGVRIKRAADDAAGLAISEKMRAQIKGLDQAGRNVQDGISVVQTAEGSLEETGNILQRMRTLSLQSANEINNTEEREKIADELTQLKDEIERISSSTEFNGKKLLDGTSSTIRLQVGASYGTNVSGTSNNNNEIKIQLVNTASIMASAGITTASIGSMKAGGTTGTDAAKTMVSSLDAALKSLNSSRAKLGAQQNRLESTQNNLNNTLENVTAAESRIRDTDVASEMVNLSKMNILVQASQSMLAQANQQPQGVLQLLG,glycan array binding signal (z-score),[1],-0.175
same,glycan array binding signal (z-score),[2],0.047
same,glycan array binding signal (z-score),[3],1.72
same,glycan array binding signal (z-score),[4],0.947
same,glycan array binding signal (z-score),[5],0.458
same,glycan array binding signal (z-score),[6],3
same,glycan array binding signal (z-score),[7],0.372
same,glycan array binding signal (z-score),[8],-0.149
same,glycan array binding signal (z-score),[9],-0.369
same,glycan array binding signal (z-score),[10],-0.057
same,glycan array binding signal (z-score),[11],-0.08
same,glycan array binding signal (z-score),[12],0.071
same,glycan array binding signal (z-score),[13],0.153
same,glycan array binding signal (z-score),[14],-0.471
same,glycan array binding signal (z-score),[15],3.18
same,glycan array binding signal (z-score),[16],0.514
same,glycan array binding signal (z-score),[17],0.17
same,glycan array binding signal (z-score),[18],-0.645
same,glycan array binding signal (z-score),[19],-0.275
same,glycan array binding signal (z-score),[20],1.02
same,glycan array binding signal (z-score),[21],6.63
same,glycan array binding signal (z-score),[22],-0.31
same,glycan array binding signal (z-score),[23],-0.433
same,glycan array binding signal (z-score),[24],-0.515
same,glycan array binding signal (z-score),[25],0.511
same,glycan array binding signal (z-score),[26],2.32
same,glycan array binding signal (z-score),[27],-0.577
same,glycan array binding signal (z-score),[28],-0.234
same,glycan array binding signal (z-score),[29],-0.626
